Sampled rows, rich in hits. Any-hit rate of the full collection: about 6.8%.
NADH coupling: inhibitors of enzymes used to reach an NAD/NADH endpoint; coupled PK/LDH NADH assays, four targets; actives 0.02% (n = 65,000); IC50, µM (top dose mostly 10 µM), for the others: at the top dose inhibition;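 active = single-dose screening hits from any of four coupled enzyme assays that gave an IC50 when retested across doses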;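 also: the DPM-DC format reads NADH fluorescence rather than 340 nm absorbance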
Spn MK inh: inhibitors of Streptococcus pneumoniae mevalonate kinase | actives 0.48% (n = 65,000) | purified MK, PK/LDH-coupled NADH absorbance 340 nm | inhibition, % at 10 µM;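 active = ranked among the strongest by inhibition in the single 10 µM screen, a fixed top-ranked set picked for dose follow-up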
Autofluor 339: intrinsic fluorescence of library compounds, ex339/em460 – biochemical, MLSMR library, data from DPM-DC assay, artefact control, profiling panel; compound autofluorescence, ex339/em460 nm, NADH buffer; hits give high values; 1 = no-compound wells, NADH background; fluorescence fold increase at 10 µM; actives 5.5% (n = 65,000);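 active = at 10 µM, mean starting fluorescence two-fold or more over control wells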;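 also: signal is the first read of a kinetic run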
Abs 340nm: compounds absorbing at 340 nm; compound absorbance at 340 nm, fold over control; fold change at 10 µM; 65,000 tested, under 10 active; AID 708;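 active = at 10 µM dose, initial 340 nm absorbance at least 2 fold that of control wells; inactive = change under 2 fold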;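 also: initial absorbance extrapolated from kinetic A340 decline of NADH oxidation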
DPM-DC inhibit: blocks S. pneumoniae diphosphomevalonate decarboxylase; purified DPM-DC, PK/LDH coupled NADH fluorescence; actives 0.49% (n = 65,000); calls only at 10 µM;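 active = the 320 compounds with the highest percent inhibition in the single-dose primary screen, excluding strongly autofluorescent ones, cut at about 32% in these data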;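 also: kinetic rate of NADH fluorescence loss reporting ADP formed by the decarboxylase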
Spn PMK inh: inhibitors of Streptococcus pneumoniae phosphomevalonate kinase; AID 539; inhibition, % at 10 µM; purified PMK, PK/LDH-coupled NADH absorbance 340 nm; actives 0.49% (n = 65,000);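 active = top-ranked compounds by inhibition in the single 10 µM screen, taking a fixed number of the strongest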;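 also: 0% = full reaction with DMSO carrier and 100% = background rate without enzyme reaction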
Active calls of the source: *; i = inactive; · = not tested or not shown; + = active, no number.

SMILES | NADH coupling | Spn MK inh | Autofluor 339 | Abs 340nm | DPM-DC inhibit | Spn PMK inh
CCOC(=O)c1[nH]c2ccc(F)cc2c1NC(=O)CN1CCc2cc(OC)c(OC)cc2C1 | 11.0% | 14.0 | 1.95 | 1.02 | i | 13.0
COCCN(CC(=O)NCc1ccc(OC)cc1)C(=O)CCC(=O)Nc1nccs1 | 8.0% | 13.0 | 1.06 | 0.99 | i | 10.0
FC(F)(F)c1cc(-c2ccco2)nc(-n2cnc3ccccc32)n1 | 11.0% | 8.0 | 2.7* | 1.07 | i | 16.0
Cc1ccc(S(=O)(=O)Cc2ccc(C(=O)N3CCN(c4ccc(F)cc4)CC3)o2)cc1 | 1.0% | 1.0 | 1.08 | 1.03 | i | 3.0
COc1ccc(Cl)cc1NC(=O)c1ccco1 | 5.0% | 8.0 | 1.12 | 1.05 | i | 6.0
CCOC(=O)N1CCC(NC(=O)c2cc3c(-c4ccc(OC)c(OC)c4)nn(C)c3s2)CC1 | 11.0% | 8.0 | 2.42* | 1.09 | i | 7.0
CCOC(=O)c1nn(-c2cc(C(=O)OC)cc(C(=O)OC)c2)cc1O | 11.0% | 16.0 | 0.97 | 1.02 | i | 16.0
Cc1oc2c(O)c(O)ccc2c(=O)c1-c1cnn(-c2ccccc2)c1 | 3.0% | 8.0 | 1.07 | 1.06 | i | 1.0
O=C1OCc2cccc3cccc1c23 | 17.0% | 19.0 | 2.1* | 1.07 | · | 15.0
CC(C)Nc1oc(-c2cccc3ccccc23)nc1C#N | 3.0% | 3.0 | 3.79* | 1.05 | · | 2.0
CCC(=O)N1c2ccccc2NC2=C(C(=O)CCC2)C1c1cccnc1 (centres undefined) | 6.0% | 11.0 | 1.1 | 1.15 | i | 3.0
Cc1nc2nc(CSc3nnc(C)s3)cc(=O)n2[nH]1 | 6.0% | 10.0 | 1.06 | 0.99 | i | 7.0
O=c1c2ccccc2nc2n1CCCS2 | 0.0% | 0.0 | 1.1 | 1.06 | i | 1.0
Cc1ccc(NC(=O)N(Cc2ccc3c(c2)OCO3)Cc2cc3cc4c(cc3[nH]c2=O)OCCO4)cc1 | 3.0% | 0.0 | 1.45 | 1.06 | i | 8.0
Cc1cc(N2CCN(C(=O)c3ccco3)CC2)n2nc(C)c(-c3ccc(Cl)cc3)c2n1 | 17.0% | 15.0 | 3.74* | 1.06 | · | 19.0
CCOc1ccc(Nc2oc(-c3ccco3)nc2C#N)cc1 | 3.0% | 9.0 | 1.31 | 1.08 | i | 0.0
OC1(c2ccccc2)C/C(=N\n2cnnc2)C=C1c1ccccc1 (centres undefined) | 3.0% | 6.0 | 1.16 | 1.05 | i | 4.0
COc1cccc(NC(=O)c2ccccc2-c2nc(-c3ccc(F)cc3)no2)c1 | 6.0% | 17.0 | 1.05 | 1.06 | i | 0.0
CC(C)CNC(=O)COc1ccc2c3c(c(=O)oc2c1)CCC3 | 19.0% | 3.0 | 2.04* | 1.06 | + | 15.0
CCOc1ccccc1C1C(C#N)=C(N)Oc2cc(C)n(Cc3ccccn3)c(=O)c21 (centres undefined) | 9.0% | 17.0 | 1.1 | 1 | i | 10.0
COC(=O)c1c(N)n(-c2cc(OC)cc(OC)c2)c2nc3ccccc3nc12 | 3.0% | 2.0 | 3.42* | 1 | · | 9.0
CCOc1nc(-c2ccccc2)ccc1-c1noc(COc2ccccc2)n1 | 3.0% | 0.0 | 2.87* | 1.1 | i | 8.0
O=C(NC1CCCCC1)C(c1ccco1)N(C(=O)c1csnn1)C1CCCC1 (centres undefined) | 4.0% | 0.0 | 1.07 | 1 | i | 11.0
CCN(CC)S(=O)(=O)c1ccc2[nH]cc(C(=O)NCCC3=CCCCC3)c(=O)c2c1 | 5.0% | 0.0 | 1.31 | 0.99 | i | 16.0
Cc1ccc(-c2c(C#N)c(N)nc3c2CCCCC3)o1 | 8.0% | 5.0 | 2.04* | 1.06 | i | 5.0
SMILES | NADH coupling | Spn MK inh | Autofluor 339 | Abs 340nm | DPM-DC inhibit | Spn PMK inh
Cn1c(=O)c2c(SCC(=O)NCC3CCCO3)nc(-c3cccs3)nc2n(C)c1=O (centres undefined) | 3.0% | 3.0 | 2.2* | 1.21 | · | 2.0
O=C(CN1CCOc2ccccc21)NCc1cccs1 | 4.0% | 2.0 | 1.1 | 1.04 | i | 11.0
Cc1cc(C)n(-c2ccc(C(=O)Nc3sccc3C(N)=O)cc2)n1 | 5.0% | 2.0 | 1.4 | 1.08 | i | 13.0
O=C(Nc1ccc2oc(-c3ccccc3Cl)nc2c1)c1ncn[nH]1 | 6.0% | 12.0 | 2.1* | 1.05 | · | 0.0
CCn1c2ccccc2c2cc(N)ccc21 | 4.0% | 8.0 | 2.9* | 1.01 | · | 14.0
CCN(CC)c1nc(C)c2c(c1C#N)CC(C)(C)OC2 | 11.0% | 0.0 | 1.89 | 1.03 | i | 11.0
CCc1cc(C(=O)Cc2ccc(F)cc2)c(O)cc1O | 4.0% | 6.0 | 1.04 | 1.1 | i | 4.0
O=C1CCCc2c1nc(-c1ccccc1)n2O | 47.0% | 93.0* | 2.11* | 1.09 | · | 0.0
CCOc1ncccc1C(=O)Nc1ccc2c(C)cc(=O)oc2c1 | 8.0% | 0.0 | 2.21* | 1 | + | 0.0
CC(C)Oc1ccc(-c2nn(-c3ccccc3)cc2/C=c2\sc3ncnn3c2=O)cc1 | 3.0% | 7.0 | 3.02* | 1.01 | · | 8.0
O=C(O)C1CCCN1c1ncnc2c1oc1ccccc12 (centres undefined) | 3.0% | 10.0 | 1.03 | 0.98 | i | 16.0
C=CCn1c(=N)c(C(=O)OCC)cc2c(=O)n3cc(C)ccc3nc21 | 3.0% | 5.0 | 2.06* | 1.03 | · | 0.0
C=CCOC(=O)COc1ccc2c(C)c(CC)c(=O)oc2c1 | 9.0% | 11.0 | 3.9* | 1.08 | · | 7.0
Cc1ccc(S(=O)(=O)c2c(N)n(/N=C/c3ccco3)c3nc4ccccc4nc23)cc1 | 2.0% | 0.0 | 3.24* | 1.17 | i | 2.0
Cc1nn(-c2ccccc2)c2sc(C(=O)n3cccn3)cc12 | 9.0% | 6.0 | 2.24* | 1.07 | · | 11.0
COc1ccccc1CNc1ccc(N2CCOCC2)c(C(=O)O)c1 | 8.0% | 6.0 | 2.23* | 1.01 | i | 3.0
CCN(CCNC(=O)Cn1cc2c(n1)CCCC2)c1ccccc1 | 6.0% | 6.0 | 1.12 | 1.06 | i | 9.0
COc1ccccc1OCCCn1c(=O)oc2ccccc21 | 4.0% | 14.0 | 1.03 | 0.98 | i | 7.0
COc1ccc(CCNC(=O)CC2Nc3ccccc3NC2=O)cc1 (centres undefined) | 8.0% | 5.0 | 2.12* | 0.99 | i | 14.0
COCCCn1c(=N)c(C(N)=S)cc2c(=O)n3cccc(C)c3nc21 | 9.0% | 2.0 | 1.89 | 0.99 | i | 19.0
O=C(c1cnn2c(C(F)F)cc(-c3ccccc3)nc12)N1CCOCC1 | 10.0% | 7.0 | 3.7* | 1.06 | · | 13.0
O=c1c2ccccc2ncn1Cc1nc2ccccc2s1 | 2.0% | 7.0 | 1.08 | 1.08 | i | 0.0
COc1ccc(-c2cc(C(=O)N3CCN(c4ccccn4)CC3)c3ccccc3n2)cc1 | 9.0% | 0.0 | 2.66* | 1.08 | i | 16.0
COc1ccc(C(=O)Nc2ccccc2C(=O)NC(C(=O)NCc2ccco2)C(C)C)cc1 (centres undefined) | 16.0% | 10.0 | 1.7 | 1.04 | i | 28.0*
COc1ccc2nc3oc(C(=O)N4CCN(c5ccccc5F)CC4)cc3cc2c1 | 2.0% | 0.0 | 1.43 | 1.01 | i | 7.0
